Screening results (PubChem BioAssay)
An excerpt weighted towards active compounds, which were near 2.1% of everything screened.
TDP-43 yeast inh – TDP-43 toxicity inhibition in yeast | TDP-43 expressing yeast growth rescue, BacTiter-Glo, 24 h | Potency, µM (titrated, usually from 46.1 µM), actives largely listed as activators | actives 1.8% (n = 410,000) | AID 652104; also: nearly all actives have a fitted effect of over 50% in size
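Yeast cells expressing TDP-43 under galactose induction are exposed to compounds for 24 hr at 30 deg C. BacTiter-Glo luminescence measures growth, so protective compounds score as activators.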
FUS suppressor – FUS proteinopathy suppression in yeast; AID 1347120; S. cerevisiae FUS-expressing, growth rescue, OD600, 24 h; actives 0.24% (n = 390,000); Potency, µM (titrated, usually from 76.6 µM), hits mostly activators; also: nearly all actives have a fitted effect of over 55% in size
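FUS-expressing yeast, raffinose-pregrown, induced in 2% galactose minimal medium at OD 0.005; compounds in a dilution series, 24hr at 30C. Growth restoration read as absorbance at 600 nm. CP55940 positive control, DMSO negative.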
aSyn yeast inh – inhibitors of alpha-synuclein toxicity in yeast | actives 0.14% (n = 370,000) | AID 652106 | Potency, µM (series often up to 46.1 µM), actives largely listed as activators | Yeast expressing alpha-synuclein, growth rescue, BacTiter-Glo, 24 h; also: nearly all actives have a fitted effect of over 65% in size
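Screening used galactose-induced yeast with toxic alpha-synuclein levels, exposed to compound for 24 hr at 30 deg C. Cell growth, read with BacTiter-Glo luminescence, gave the measured signal.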
Abeta yeast res – A-beta toxicity reversal in yeast | Potency, µM (top dose mostly 46.1 µM), most hits filed as activators | actives 0.063% (n = 410,000) | yeast expressing A-beta42, growth rescue, OD600, 48 h; response scale: 0% DMSO, 100% iron-clioquinol control | AID 1347071; also: nearly all actives have a fitted effect of over 55% in size
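Yeast growth medium received pinned compounds, then yeast cells expressing toxic A-beta were added; plates incubated at 30 C for 48 hr. Growth read as absorbance at 600 nm, normalized to DMSO and equimolar FeCl3 plus clioquinol controls.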
Of the large screens only hits and unclear results are named; the others gave an inactive call; ! = repeats disagree. Calls follow the shape of the dose curve; as a rule, active = well fitted curve in the direction sought with a large enough effect; inconclusive = small, poorly fitted or top-dose-only effect, or another doubt; inactive = no such curve, though single readings can be large; an effect the other way counts as inactive or inconclusive.

O=C(Oc1ccc2ccccc2c1)c1ccco1	TDP-43 yeast inh 11.2µM
O=c1[nH]c(=O)n(Cc2ccc(F)cc2)c(O)c1C=NCCCN1CCOCC1	none
Clc1cc(Cl)cc(NC2=NCCS2)c1	none
C[C@H]1CCC[C@@H](O)CCC/C=C/c2cc(O)cc(O)c2C(=O)O1	none
CCOc1ccccc1-n1c(O)c(C=NCc2ccc3c(c2)OCO3)c(=O)[nH]c1=O	none
O=C1NC(=O)N(c2ccccc2)C(=O)/C1=C/C=C/c1ccco1	none
O=C(c1ccc2c(c1)N(Cc1ccc(F)cc1Cl)C(=O)c1ccccc1S2)N1CCC2(CC1)OCCO2	TDP-43 yeast inh 17.8µM (no result: aSyn yeast inh)
Cc1ccc2c(C)c3ccc4ccccc4c3c[n+]2c1	TDP-43 yeast inh 2.51µM, aSyn yeast inh inconclusive (no result: FUS suppressor)
CCOC(=O)[C@]12Cc3cc(Cl)ccc3[C@H]1N(C)C(=O)c1cc(OC)ccc12	TDP-43 yeast inh 22.4µM
COc1ccc2c(c[n+](C)c3c4cc5c(cc4ccc23)OCO5)c1OC	none (no result: TDP-43 yeast inh, FUS suppressor, Abeta yeast res)
COc1cc2c(c3oc4cccc(O)c4c(=O)c13)[C@@H]1C=CO[C@@H]1O2	none (no result: TDP-43 yeast inh, aSyn yeast inh, Abeta yeast res)
CC12CCC3C(CCC4CC(=O)C(C(O)C(F)(F)F)CC43C)C1CCC2O (configuration not stated)	TDP-43 yeast inh 14.1µM
CC(=O)N1CCN(c2ccc(OC[C@H]3CO[C@](Cn4ccnc4)(c4ccc(Cl)cc4Cl)O3)cc2)CC1	TDP-43 yeast inh inconclusive, aSyn yeast inh 5.17µM!
CCOC(=O)C(O)(c1ccc(N(C)C(=O)COc2ccccc2)cc1)C(F)(F)F (configuration not stated)	none
Cc1ccc(Cl)cc1N1CCN(c2ncnc3c2nc2n3CCCC2)CC1	TDP-43 yeast inh 14.1µM (no result: aSyn yeast inh)
O=c1[nH]c(=O)n(CCC2=CCCCC2)c(O)c1C=NCCCn1ccnc1	FUS suppressor 12.6µM
C=Cc1cc(OC)c2c(c1)c(=O)oc1c2cc(OC)c2c(O)ccc(C3OC(C)C(O)C(C)(O)C3O)c21 (configuration not stated)	TDP-43 yeast inh 14.1µM, aSyn yeast inh 0.631µM (no result: FUS suppressor)
C=CCC1(CN2CCCCCC2=O)C(=O)NC(=O)NC1=O	none
CN(C)c1ccc(/C=C/C=C2/C(=O)NC(=O)N(c3ccccc3)C2=O)cc1	FUS suppressor 5.62µM
CN(Cc1cccc(-c2ccncc2)c1)C(=O)Oc1ccccc1Cl	none
O=C(C(=O)N1CC=C(c2ccccc2)CC1)c1c[nH]c2ccccc12	TDP-43 yeast inh 15.8µM, aSyn yeast inh inconclusive
Nc1c(C(=O)NC2CCCC2)c2nc3ccccc3nc2n1CC1CCCO1 (configuration not stated)	TDP-43 yeast inh 12.6µM, FUS suppressor inconclusive
COc1ccc(C2CC(c3c(O)n(CCc4ccccc4)c(=O)[nH]c3=O)=NN2)cc1OC (configuration not stated)	FUS suppressor 22.4µM
CN1c2ccc([N+](=O)[O-])cc2CC2(C(=O)NC(=O)N(c3ccc(Br)cc3)C2=O)C1c1ccccc1 (configuration not stated)	FUS suppressor 17.8µM
COc1ccc(N2C(=O)/C(=C/c3ccc(C)o3)C(=O)NC2=S)cc1	TDP-43 yeast inh 7.08µM
COc1ccccc1-n1c(-c2cccs2)nc2ccccc2c1=O	none
CCN(CC)CCCN=Cc1c(O)n(CCc2ccc(OC)c(OC)c2)c(=O)[nH]c1=O	none
CCOC(=O)c1ccc(N2C(=O)CC(N3CCC(O)(c4ccc(Br)cc4)CC3)C2=O)cc1 (configuration not stated)	TDP-43 yeast inh inconclusive
CCN(CC)S(=O)(=O)c1ccc(N=Cc2c(O)n(-c3ccccc3)c(=O)[nH]c2=O)cc1	none
CC/C(CC(c1ccccc1)c1c(O)c2ccccc2oc1=O)=N\NC(N)=S (configuration not stated)	TDP-43 yeast inh inconclusive
Cc1nc2cc(OC(=O)N(C)Cc3cccc(-c4ccncc4)c3)ccc2s1	TDP-43 yeast inh 10µM
O=C(Nc1ccc2c(c1)OCCO2)c1cccn(Cc2cccc(F)c2)c1=O	TDP-43 yeast inh 35.5µM (no result: aSyn yeast inh)
COc1cc2c(ccc3c4cc(OC)c(OC)cc4c[n+](C)c23)cc1O	TDP-43 yeast inh 11.2µM (no result: FUS suppressor)
Cc1ccc2nc(SCC(=O)N/N=C/c3ccco3)cc(C)c2c1	TDP-43 yeast inh inconclusive
Nc1ccc(Cl)cc1C(=O)c1ccccc1	none
CC1([N+](=O)[O-])COP(=O)(Nc2ccc(Cl)cc2)OC1 (configuration not stated)	none (no result: FUS suppressor)
Cc1oc(-c2ccccc2)nc1CN1C(=O)CN=C(c2ccccc2)c2ccccc21	TDP-43 yeast inh inconclusive
Cn1c(O)c(C2=NNC(c3ccc(Cl)cc3)C2)c(=O)n(C)c1=O (configuration not stated)	TDP-43 yeast inh inconclusive, Abeta yeast res 14.1µM
c1ccc(N2CCN(c3ncnc4c3nc3n4CCCC3)CC2)cc1	TDP-43 yeast inh inconclusive (no result: aSyn yeast inh)
CCOC(=O)[C@]12Cc3cc(OC)ccc3[C@H]1N(C)C(=O)c1cc(OC)ccc12	TDP-43 yeast inh inconclusive
Nc1c(C(=O)NCC2CCCO2)c2nc3ccccc3nc2n1Cc1ccco1 (configuration not stated)	none
CC(C)OC(=O)C1C2c3ccccc3C(c3ccccc32)C1C(=O)O (configuration not stated)	TDP-43 yeast inh inconclusive
CN(C)CCNC(=O)c1cccn(Cc2cccc(C(F)(F)F)c2)c1=O	none
Nc1ccc(Br)cc1C(=O)c1ccccc1	TDP-43 yeast inh 15.8µM, aSyn yeast inh inconclusive
CCC(=O)CC(c1ccccc1)c1c(O)c2ccccc2sc1=O (configuration not stated)	TDP-43 yeast inh 25.1µM
CCOC(=O)c1ccc(N2C(=O)CC(N3CCC(O)(c4ccc(Cl)cc4)CC3)C2=O)cc1 (configuration not stated)	TDP-43 yeast inh 5.62µM
CCC(C(=O)Nc1ccc(Cl)cc1)N1CCCC1=O (configuration not stated)	none
O=S(=O)(c1ccc(Cl)cc1)N1CCC(n2cnc3cc(C(F)(F)F)ccc32)CC1	TDP-43 yeast inh 31.6µM, aSyn yeast inh inconclusive (no result: FUS suppressor)
CC(C)CN(CC(C)C)C(=O)C1C2c3ccccc3C(c3ccccc32)C1C(=O)O (configuration not stated)	TDP-43 yeast inh 11.2µM
CCOc1ccc(N2C(=O)/C(=C/c3ccc(C)o3)C(=O)NC2=S)cc1	none
COc1ccc(-[n+]2c(-c3ccccc3)cc(-c3ccc(C)cc3)cc2-c2ccccc2)cc1	none
Cc1ccccc1-n1c(-c2ccc([N+](=O)[O-])cc2)nc2ccccc2c1=O	TDP-43 yeast inh inconclusive, aSyn yeast inh 20µM
COc1cc(O)c(C(=O)O)c(-c2cc(O)c(O)cc2C)c1	aSyn yeast inh 14.1µM, Abeta yeast res inconclusive
CCN1CCN(Cc2cc(Br)ccc2O)CC1	none
O=c1c2ccccc2nc(-c2ccc([N+](=O)[O-])cc2)n1-c1ccccc1	none
CC(=O)N1CCN(c2ccc(OC[C@@H]3CO[C@@](Cn4ccnc4)(c4ccc(Cl)cc4Cl)O3)cc2)CC1	aSyn yeast inh 3.16µM (no result: TDP-43 yeast inh, FUS suppressor, Abeta yeast res)
O=C(COc1ccc(Cl)cc1)N1CCN(Cc2ccc([N+](=O)[O-])cc2)CC1	none
